Assay results published in PubChem BioAssay.
Results filed as inconclusive are left out. For some assays here: Potency and affinity values are given separately. Some of the results follow. Active and inactive are the calls of the source.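 How the source made its calls, unless noted: active means fitted half-maximal concentration within the tested range, moderate curve steepness, significant signal drop, and little compound fluorescence or bead-linkage interference; inactive means the rest.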

Experiments:
[1] = target: Cell division control protein 42 homolog (Homo sapiens) (UniProt P60953); assay: activated mutant Cdc42 GTP-binding inhibitors, dose response, biochemical, multiplex bead flow cytometry, Bodipy-FL-GTP (AID 1333;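 active means fitted half-maximal concentration within the tested dose range, moderate curve steepness, a statistically real signal drop, and little compound fluorescence or tag-binding interference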)
Cell division control protein 42 homolog (Homo sapiens), sequence (P60953 whole entry, looked up): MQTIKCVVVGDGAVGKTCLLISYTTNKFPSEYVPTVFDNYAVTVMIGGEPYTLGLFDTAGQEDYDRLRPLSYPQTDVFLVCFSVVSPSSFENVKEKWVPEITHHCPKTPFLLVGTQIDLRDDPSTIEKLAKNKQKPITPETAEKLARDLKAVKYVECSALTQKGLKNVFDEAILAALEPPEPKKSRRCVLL

[2] = target: Cell division control protein 42 homolog (Homo sapiens) (UniProt P60953); assay: wildtype Cdc42 GTP-binding inhibitors, dose response, biochemical, multiplex bead flow cytometry, Bodipy-FL-GTP (AID 1334); conditions: bead-based flow cytometry, Bodipy-FL-GTP binding to GST-Cdc42; at 100 µM (top of the series) unless noted
[3] = target: GTPase HRas (Homo sapiens) (UniProt P01112); assay: inhibitors of GTP binding to wildtype Ras, dose response, biochemical, multiplex bead flow cytometry (AID 1335;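 active means fitted half-maximal concentration within 10 nM to 100 µM, steepness 0.5 to 2, significant signal drop, low assay interference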); conditions: bead-based flow cytometry, Bodipy-GTP binding to GST-Ras; at 100 µM (top of the series) unless noted
GTPase HRas (Homo sapiens), sequence (P01112 whole entry, looked up): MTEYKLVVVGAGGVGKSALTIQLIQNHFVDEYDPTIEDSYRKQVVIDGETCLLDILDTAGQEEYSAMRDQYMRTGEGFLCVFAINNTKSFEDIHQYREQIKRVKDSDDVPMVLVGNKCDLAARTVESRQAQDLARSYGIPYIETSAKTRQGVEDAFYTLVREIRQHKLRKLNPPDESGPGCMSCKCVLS

[4] = test system: Ras-related protein Rab-7a (dog), GTP binding; assay: Rab7 GTP binding inhibitors, potency, dose response, biochemical, wildtype, multiplex bead flow cytometry (AID 1336; call rule not given here)
[5] = target: Ras-related C3 botulinum toxin substrate 1 (Homo sapiens) (UniProt P63000); assay: wildtype Rac1 GTP binding inhibitors, dose response, biochemical, multiplex bead flow cytometry (AID 1340;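 active means dose curve with midpoint inside tested range, moderate steepness, plateau gap beyond fit error, low compound glow and bead-link interference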); conditions: GST-Rac1 beads, Bodipy-FL-GTP binding; at 100 µM (top of the series) unless noted
[6] = target: GTPase HRas (Homo sapiens) (UniProt P01112); assay: activated Ras mutant GTP binding inhibitors, dose response, biochemical, multiplex bead flow cytometry (AID 1341;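 active means dose-response curve with midpoint inside the tested range, moderate steepness, significant amplitude and little compound fluorescence or bead-attachment interference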;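 further: GST-tagged constitutively activated Ras mutant immobilized on beads and multiplexed with other GTPases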)
[7] = yeast TOR pathway RPL19A-GFP modulators, primary screen, cell-based, S. cerevisiae, multiplex flow cytometry (AID 1862; in the data active means percent of DMSO control GFP below about 86%;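 further: lower values mimic rapamycin by blocking the RPL19A rise seen in DMSO cells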); conditions: S. cerevisiae RPL19A-GFP strain, flow cytometry fluorescence, 3 h; at 10 µM; stronger effect = lower value
[8] = modulators of MEP2-GFP levels in yeast, primary screen, S. cerevisiae, multiplex flow cytometry (AID 1867;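 active means GFP response, as percent of the DMSO control, above the screen-wide mean plus 3 SD, about 139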;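 further: median GFP channel fluorescence of barcode-gated MEP2-GFP cells measured by flow cytometry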); conditions: S. cerevisiae MEP2-GFP strain, 3 h, at 10 µM, stronger effect = higher value, 100% means same as DMSO wells
[9] = modulators of CIT2-GFP expression in yeast, primary screen, S. cerevisiae, GFP fusion, multiplex flow cytometry (AID 1870;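 active means percent response above a set limit, the screen-wide mean plus 3 SD, cut at about 130% in these data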;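 further: barcoded CIT2-GFP strain pooled with four other GFP strains with rapamycin as positive control; median GFP fluorescence per well over plate mean of DMSO wells so 100% = DMSO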); conditions: 3 h, at 10 µM, stronger effect = higher value
[10] = modulators of LAP4-GFP expression in yeast, primary screen, S. cerevisiae, multiplex flow cytometry (AID 1873;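 active means GFP signal, as percent of the solvent control, above the screen mean plus 3 SD, about 149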); conditions: 3 h, at 10 µM, stronger effect = higher value
[11] = modulators of AGP1-GFP expression in yeast TOR pathway, primary screen, cell-based, multiplex flow cytometry, S. cerevisiae (AID 1887;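 active means GFP signal above the screen-wide mean plus 3 SD, that is over about 124.5% of the solvent control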;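 further: AGP1-GFP fusion strain of S. cerevisiae within a five-strain barcoded multiplex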); conditions: 3 h, at 10 µM, stronger effect = higher value
[12] = inhibitors of CD8+ T cell-vesicle binding, pilot screen, LFA-1/ICAM-1 modulator project, MLPCN validation set, flow cytometry (AID 2523;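 active means response below a set limit, under 55% cells CD8-positive and vesicle-bound, and CD8 cells' 90th-percentile brightness under 279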;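 on vesicle binding response: mean PE anti-B7-1 fluorescence of CD8+ cells relative to row control; 100% = QL9-loaded vesicles with DMSO vehicle in the same plate row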); conditions: 2C mouse CD8+ T cells, at 7 µM, stronger effect = lower value; double positive events: measured here: CD8+/vesicle+ event percentage
[13] = target: Integrin beta-1 (Homo sapiens) + Integrin alpha-4 (Homo sapiens) (UniProt P13612+P05556); assay: inhibition of HUTS-21 binding to VLA-4, pilot screen, VLA-4 allosteric modulator project, U937 cells, HUTS-21 mAb, flow cytometry, validation set (AID 2674;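 active means inhibition above 50%, about 3 SD of the validation set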;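 further: antibody binding induced by the VLA-4 ligand LDV present at three times its Kd; 0% = LDV ligand with antibody and no compound and 100% = antibody without LDV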); conditions: HUTS-21 LIBS mAb binding, at 6.7 µM, stronger effect = higher value, binding induced by LDV ligand
Integrin beta-1 (Homo sapiens) + Integrin alpha-4 (Homo sapiens), sequence (P05556 whole entry, looked up): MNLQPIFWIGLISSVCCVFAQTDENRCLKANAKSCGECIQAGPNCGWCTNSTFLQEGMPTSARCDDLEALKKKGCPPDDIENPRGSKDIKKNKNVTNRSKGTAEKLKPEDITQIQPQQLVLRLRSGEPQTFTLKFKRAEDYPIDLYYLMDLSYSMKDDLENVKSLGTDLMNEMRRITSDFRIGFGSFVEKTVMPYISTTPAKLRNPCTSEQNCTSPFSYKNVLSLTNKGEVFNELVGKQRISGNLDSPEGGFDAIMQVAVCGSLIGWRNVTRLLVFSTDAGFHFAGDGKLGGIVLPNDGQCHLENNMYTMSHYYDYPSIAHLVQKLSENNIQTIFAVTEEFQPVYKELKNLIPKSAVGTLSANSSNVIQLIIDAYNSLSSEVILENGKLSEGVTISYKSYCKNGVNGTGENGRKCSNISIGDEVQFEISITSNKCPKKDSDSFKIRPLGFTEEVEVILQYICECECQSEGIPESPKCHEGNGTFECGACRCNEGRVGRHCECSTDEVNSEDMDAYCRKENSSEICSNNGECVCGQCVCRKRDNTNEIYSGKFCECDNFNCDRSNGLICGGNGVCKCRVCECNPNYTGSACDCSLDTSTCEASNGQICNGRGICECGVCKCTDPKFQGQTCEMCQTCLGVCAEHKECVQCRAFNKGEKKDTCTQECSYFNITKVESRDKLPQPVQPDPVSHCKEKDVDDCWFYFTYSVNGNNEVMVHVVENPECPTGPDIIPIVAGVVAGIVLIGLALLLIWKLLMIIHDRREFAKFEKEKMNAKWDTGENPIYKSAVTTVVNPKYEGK
Integrin beta-1 (Homo sapiens) + Integrin alpha-4 (Homo sapiens), sequence (P13612 whole entry, looked up): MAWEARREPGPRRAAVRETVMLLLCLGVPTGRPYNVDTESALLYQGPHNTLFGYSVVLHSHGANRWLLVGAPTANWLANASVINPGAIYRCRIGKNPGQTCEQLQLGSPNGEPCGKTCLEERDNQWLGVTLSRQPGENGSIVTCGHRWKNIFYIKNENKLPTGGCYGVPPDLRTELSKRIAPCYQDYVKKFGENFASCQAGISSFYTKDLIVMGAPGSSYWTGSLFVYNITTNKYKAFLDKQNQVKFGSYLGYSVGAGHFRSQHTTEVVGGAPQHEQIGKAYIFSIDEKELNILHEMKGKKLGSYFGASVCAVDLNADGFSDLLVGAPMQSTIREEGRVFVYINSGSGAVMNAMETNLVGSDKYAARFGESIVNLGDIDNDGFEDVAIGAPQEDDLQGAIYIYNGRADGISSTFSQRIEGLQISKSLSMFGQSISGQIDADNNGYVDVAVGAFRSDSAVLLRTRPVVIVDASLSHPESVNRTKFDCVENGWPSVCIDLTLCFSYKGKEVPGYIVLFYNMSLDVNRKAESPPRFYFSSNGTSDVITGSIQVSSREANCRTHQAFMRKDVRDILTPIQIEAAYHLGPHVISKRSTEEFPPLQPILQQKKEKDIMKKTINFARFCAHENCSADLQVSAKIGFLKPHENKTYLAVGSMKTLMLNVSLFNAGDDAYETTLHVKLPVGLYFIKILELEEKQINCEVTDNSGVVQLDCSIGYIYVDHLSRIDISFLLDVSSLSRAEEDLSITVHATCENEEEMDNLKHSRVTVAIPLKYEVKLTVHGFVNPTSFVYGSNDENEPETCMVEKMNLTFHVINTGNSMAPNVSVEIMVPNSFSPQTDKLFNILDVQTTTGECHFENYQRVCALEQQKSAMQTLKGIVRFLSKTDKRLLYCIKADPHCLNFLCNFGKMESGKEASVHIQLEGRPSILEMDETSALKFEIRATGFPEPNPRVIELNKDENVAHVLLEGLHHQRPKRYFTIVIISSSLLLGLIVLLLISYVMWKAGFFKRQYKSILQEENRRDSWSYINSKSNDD

[14] = superoxide lowering in aged yeast cells, pilot screen, validation compound set (AID 2706;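 active means superoxide response below 65% of plate, a cut near 3 SD across the whole screen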;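 further: yeast exposed to compound for one week at 30 degrees C before staining; 100% = mean of all compound wells on the same plate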); conditions: S. cerevisiae aging, superoxide DHE fluorescence; at 10 µM; stronger effect = lower value
[15] = target: Beta-adrenergic receptor kinase 1 (Homo sapiens) (UniProt P25098); assay: GRK2 binders displacing RNA aptamer, biochemical, validation, human GRK2, bead flow cytometry (AID 488806;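 active means aptamer binding inhibition above 30%, about 3 SD of noise from non-fluorescent compounds; inactive means inhibition at or below 30%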); conditions: bead-bound GRK2, FAM-aptamer displacement, at 10 µM, stronger effect = higher value
Beta-adrenergic receptor kinase 1 (Homo sapiens), sequence (P25098 whole entry, looked up): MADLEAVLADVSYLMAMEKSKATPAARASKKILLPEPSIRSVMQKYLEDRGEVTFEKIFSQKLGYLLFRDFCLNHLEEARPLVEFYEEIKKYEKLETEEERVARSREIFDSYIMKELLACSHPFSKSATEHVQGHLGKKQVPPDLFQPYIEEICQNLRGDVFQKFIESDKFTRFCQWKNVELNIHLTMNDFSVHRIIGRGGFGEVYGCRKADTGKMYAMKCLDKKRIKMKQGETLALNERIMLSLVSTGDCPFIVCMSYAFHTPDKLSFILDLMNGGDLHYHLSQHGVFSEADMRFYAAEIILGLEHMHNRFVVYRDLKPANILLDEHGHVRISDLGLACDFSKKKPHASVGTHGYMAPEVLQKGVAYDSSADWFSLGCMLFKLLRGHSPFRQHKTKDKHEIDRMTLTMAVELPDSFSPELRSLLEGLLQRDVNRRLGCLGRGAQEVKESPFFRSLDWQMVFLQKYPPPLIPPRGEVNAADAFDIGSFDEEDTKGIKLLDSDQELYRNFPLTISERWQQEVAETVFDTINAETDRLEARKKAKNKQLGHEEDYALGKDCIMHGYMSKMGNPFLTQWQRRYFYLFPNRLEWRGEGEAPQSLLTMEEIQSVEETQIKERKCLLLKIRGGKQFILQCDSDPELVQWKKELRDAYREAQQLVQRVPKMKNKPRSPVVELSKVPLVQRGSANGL

[16] = target: Beta-2 adrenergic receptor (Homo sapiens) (UniProt P07550); assay: beta2AR agonists driving receptor internalization, pilot screen, cell-based, FAP fluorogen, flow cytometry, validation set (AID 504459;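 active means percent response above 42, roughly 3 SD of non-fluorescent test compounds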;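 further: agonist-driven loss of surface beta2AR via internalization measured by FAP dye flow cytometry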); conditions: Am2.2-beta2AR cells, FAP surface receptor flow cytometry; at 10 µM; stronger effect = higher value
[17] = target: AP-2 complex subunit beta (Homo sapiens) (UniProt P63010); assay: inhibitors of arrestin peptide binding to AP2, pilot screen, biochemical, validation set, GST-AP2 beads, flow cytometry (AID 504541;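 active means inhibition above 54%, about 3 SD of non-fluorescent compounds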;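 further: AP2 carries R879A mutation and is captured from E. coli lysate; bead-bound FITC arrestin peptide fluorescence measuring arrestin peptide binding to AP2; 0% = DMSO wells and 100% = excess unlabeled arrestin peptide control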); conditions: FITC arrestin peptide, at 10 µM, stronger effect = higher value, AP2 beta2 appendage fragment, R879A mutant
AP-2 complex subunit beta (Homo sapiens), sequence (P63010 whole entry, looked up, the tested form may be a part, one chain of several): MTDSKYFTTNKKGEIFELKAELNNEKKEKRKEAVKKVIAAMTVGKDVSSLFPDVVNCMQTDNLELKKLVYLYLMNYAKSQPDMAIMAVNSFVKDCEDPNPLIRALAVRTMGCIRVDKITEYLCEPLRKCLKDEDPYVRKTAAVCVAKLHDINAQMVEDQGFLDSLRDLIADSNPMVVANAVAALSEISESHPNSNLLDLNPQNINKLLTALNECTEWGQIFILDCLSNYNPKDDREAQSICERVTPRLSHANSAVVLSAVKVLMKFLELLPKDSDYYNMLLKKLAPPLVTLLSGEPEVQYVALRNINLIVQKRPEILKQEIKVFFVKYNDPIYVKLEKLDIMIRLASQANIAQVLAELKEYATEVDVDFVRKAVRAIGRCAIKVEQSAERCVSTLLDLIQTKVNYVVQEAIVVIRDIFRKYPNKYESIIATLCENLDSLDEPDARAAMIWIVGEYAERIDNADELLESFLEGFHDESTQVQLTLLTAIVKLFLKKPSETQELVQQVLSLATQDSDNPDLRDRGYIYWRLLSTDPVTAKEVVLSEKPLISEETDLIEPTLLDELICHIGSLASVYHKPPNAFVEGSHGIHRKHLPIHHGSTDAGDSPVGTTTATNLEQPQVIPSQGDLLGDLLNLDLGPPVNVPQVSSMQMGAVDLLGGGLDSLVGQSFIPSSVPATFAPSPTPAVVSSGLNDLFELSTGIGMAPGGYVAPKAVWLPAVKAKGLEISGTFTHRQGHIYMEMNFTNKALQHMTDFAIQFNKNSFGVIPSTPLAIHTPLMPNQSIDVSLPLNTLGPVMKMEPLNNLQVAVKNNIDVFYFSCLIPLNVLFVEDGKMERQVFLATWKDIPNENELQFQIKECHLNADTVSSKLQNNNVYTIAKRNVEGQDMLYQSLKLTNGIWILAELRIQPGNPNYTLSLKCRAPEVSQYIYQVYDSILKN

[18] = yeast V-ATPase proton transport modulators, S. cerevisiae, pHLuorin, HTS validation (AID 504600; in the data active means response above about 15%;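 further: plate controls were DMSO for no effect and reference compound for full effect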); conditions: S. cerevisiae pHLuorin cytosolic pH, at 10 µM, stronger effect = higher value
[19] = test system: anti-desmoglein-3 scFv antibody binding to human DSG3; assay: inhibitors of anti-DSG3 scFv binding to DSG3, pilot screen, biochemical, validation compound set, bead-based, flow cytometry (AID 588368;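 active means binding below the plate cutoff, the plate median minus 3 SD, with a reading above zero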;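 further: signal is the median channel fluorescence of bead-bound GFP antibody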); conditions: Protein G beads, DSG3-Fc, scFv-GFP binding, at 10 µM, stronger effect = lower value
[20] = inhibitors of fungal efflux pumps CDR1, CDR2, MDR1, pilot screen, validation compound set, multiplex, phenotypic (AID 588506;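 active means efflux inhibition above 0.42, the validation set average plus 4 SD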;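 further: Nile Red retained in cells so higher fluorescence means more efflux inhibition; 0 = negative control wells and 1 = enniatin B 25 µM full block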); conditions: S. cerevisiae pump-expressing triplex, Nile Red efflux flow cytometry; at 10 µM; stronger effect = higher value; the pumps come from Candida albicans
[21] = target: ATP-binding cassette sub-family B member 6 (Homo sapiens) (UniProt Q9NP58); assay: ABCB6 transporter inhibitors, pilot screen, K562-ABCB6 cells, flow cytometry, validation set (AID 588550;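 active means inhibition above the screen-wide mean plus 3 SD, about 51%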;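 further: 0% = DMSO wells and 100% = benzethonium chloride 70 µM positive control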); conditions: K562-ABCB6 porphyrin accumulation, 1 h, at 10 µM, stronger effect = higher value
ATP-binding cassette sub-family B member 6 (Homo sapiens), sequence (Q9NP58 whole entry, looked up): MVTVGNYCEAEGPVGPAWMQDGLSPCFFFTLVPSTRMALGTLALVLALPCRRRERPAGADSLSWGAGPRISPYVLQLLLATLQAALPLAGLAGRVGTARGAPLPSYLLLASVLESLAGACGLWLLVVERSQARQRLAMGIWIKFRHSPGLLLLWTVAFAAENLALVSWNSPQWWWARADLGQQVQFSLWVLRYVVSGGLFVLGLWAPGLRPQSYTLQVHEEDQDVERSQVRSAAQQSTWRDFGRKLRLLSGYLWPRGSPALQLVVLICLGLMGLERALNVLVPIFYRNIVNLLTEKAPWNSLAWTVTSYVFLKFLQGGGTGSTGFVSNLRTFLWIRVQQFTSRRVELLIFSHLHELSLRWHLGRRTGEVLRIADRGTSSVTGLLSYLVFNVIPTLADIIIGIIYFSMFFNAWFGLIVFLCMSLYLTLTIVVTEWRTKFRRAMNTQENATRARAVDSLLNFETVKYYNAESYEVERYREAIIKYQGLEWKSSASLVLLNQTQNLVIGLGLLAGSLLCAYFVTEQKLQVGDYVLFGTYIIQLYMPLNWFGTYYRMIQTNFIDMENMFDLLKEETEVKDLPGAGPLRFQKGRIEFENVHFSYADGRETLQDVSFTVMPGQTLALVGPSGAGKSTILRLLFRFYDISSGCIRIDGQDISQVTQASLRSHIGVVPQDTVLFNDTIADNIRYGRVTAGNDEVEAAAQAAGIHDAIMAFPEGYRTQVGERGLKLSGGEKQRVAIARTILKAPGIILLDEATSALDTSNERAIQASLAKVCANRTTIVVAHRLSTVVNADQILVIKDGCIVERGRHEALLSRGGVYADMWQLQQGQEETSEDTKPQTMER

[22] = promoters of myeloid differentiation in arrested cells, primary screen, cell-based, GFP/MAC1 double positive, flow cytometry, validation set (AID 588685;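 active means differentiation response of at least 50%, scaled between solvent and reference control, from cells with both markers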;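 further: compound exposure lasts four days before antibody staining and flow analysis; 0% = DMSO wells and 100% = 5 µM fulvestrant positive control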); conditions: ER-HoxA9 marrow cells, stronger effect = higher value, normalized: vehicle 0, fulvestrant 100
[23] = LAP4-GFP expression modulators in yeast, confirmation, cell-based, second cherry pick, flow cytometry (AID 2621;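 active means GFP signal as percent of the solvent control above about 150%, meaning raised reporter expression, limit read from the data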;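 further: ratio of well median GFP fluorescence to plate DMSO mean so 100% = DMSO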); conditions: S. cerevisiae LAP4-GFP strain, 3 h, at 10 µM, stronger effect = higher value
[24] = modulators of MEP2-GFP levels in yeast, confirmation, S. cerevisiae, flow cytometry GFP, second cherry picks (AID 2622;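 active means GFP signal above 150% of the solvent control wells, that is a rise of more than half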;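 further: median channel GFP fluorescence of all gated yeast cells per well; ratio of median GFP to plate DMSO average so 100% = DMSO level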); conditions: S. cerevisiae MEP2-GFP strain, 3 h, at 10 µM, stronger effect = higher value
[25] = RPL19A-GFP modulators in TOR pathway yeast, confirmation, cell-based, S. cerevisiae, flow cytometry, second cherry pick (AID 2623;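 active means under 65% GFP response relative to DMSO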;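 further: median GFP channel fluorescence per well over the all cells gate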); conditions: S. cerevisiae RPL19A-GFP strain, 3 h, at 10 µM, stronger effect = lower value, 100% means same as DMSO wells
[26] = modulators of CIT2-GFP expression in yeast, confirmation, flow cytometry, second cherry pick, single plex (AID 2624;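 active means GFP response vs DMSO above about 150%, limit read from the data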;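 further: median green fluorescence per well over all gated yeast cells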); conditions: S. cerevisiae CIT2-GFP strain, 3 h, at 10 µM, stronger effect = higher value, DMSO control wells read 100%
[27] = AGP1-GFP expression modulators, hit retest, confirmation, cell-based, flow cytometry, S. cerevisiae, cherry pick set 2 (AID 2643;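 active means over 150 percent of DMSO response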;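 further: median GFP channel fluorescence over all cells without mother daughter split; sample median GFP divided by mean DMSO control so 100% equals DMSO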); conditions: S. cerevisiae AGP1-GFP strain, 3 h, at 10 µM, stronger effect = higher value
[28] = compound autofluorescence in yeast s288c, dose response, artefact control for yeast TOR pathway GFP screen, s288c strain (AID 2757;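 active means fluorescence span over the dose series, or activity score, above about 33, limit read from the data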;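 further: thousands of bead-calibrated equivalent soluble fluorophore molecules from median cell fluorescence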); conditions: S. cerevisiae s288c, 520 nm autofluorescence, flow cytometry, 3 h; at 33 µM; stronger effect = higher value; zero means same as solvent-only cells

COc1ccc(-c2nnc(CSc3nc4ccccc4c(=O)n3C)o2)cc1OC
outcome [1]: inactive
fluorescence, percent of control (lower = inhibition) [2]: 39.2%
GTP binding, percent of control [3]: 87.3%
outcome [4]: inactive
GTP binding signal, raw median fluorescence (lower = inhibition) (MCF (arbitrary fluorescence units)) [5]: 320
outcome [6]: inactive

COC(=O)C1=NN(C(=O)c2cccc(Br)c2)C(O)(c2ccc(Cl)cc2)C1 (stereo unspecified)
outcome [1]: inactive
fluorescence, percent of control (lower = inhibition) [2]: 31.2%
GTP binding, percent of control [3]: 79.1%
outcome [4]: inactive
GTP binding signal, raw median fluorescence (lower = inhibition) (MCF (arbitrary fluorescence units)) [5]: 240
outcome [6]: inactive
percent of DMSO control GFP [7]: 100% (inactive)
GFP response vs DMSO [8]: 95.1% (inactive)
percent response of DMSO control [9]: 97.8% (inactive)
GFP response vs DMSO [10]: 114% (inactive)
GFP response, % of DMSO [11]: 89.9% (inactive)
double positive events [12]: 63.4%
vesicle binding response [12]: 223% (inactive)
inhibition [13]: -83.5% (inactive)
superoxide response (% of plate) [14]: 93.4% (inactive)
aptamer binding inhibition [15]: 3% (inactive)
response [16]: -15.6% (inactive)
inhibition [17]: -11.3% (inactive)
response [18]: -0.27% (inactive)
binding (% of control) [19]: 109% (inactive)
efflux inhibition (fraction of control) [20]: -0.1 (inactive)
inhibition [21]: -2% (inactive)
differentiation response [22]: 11% (inactive)

COc1ccc(/C=C/C(=O)c2cc(Br)ccc(=O)c2O)cc1
outcome [1]: inactive
fluorescence, percent of control (lower = inhibition) [2]: 28.6%
GTP binding, percent of control [3]: 73%
outcome [4]: inactive
GTP binding signal, raw median fluorescence (lower = inhibition) (MCF (arbitrary fluorescence units)) [5]: 226
outcome [6]: inactive
GFP response vs DMSO [23]: 169% (active)
GFP response vs DMSO [24]: 185% (active)
GFP response vs DMSO [25]: 77.3% (inactive)
GFP response vs DMSO [26]: 191% (active)
percent response vs DMSO [27]: 80% (inactive)
fluorescence change (kMESF span) [28]: 68.2 (active)
